Among the data in article PMC8384837, “Expanding the binding specificity for RNA recognition by a PUF domain” are binding signal values, retold here.

Experiment in all cases: yeast three-hybrid, YBZ-1, SC-Leu-His + 0.5 mM 3-AT, 4 days
Common to all, as to conditions: tags: N-Gal4 AD-HA kept; label: inside an RPR1-promoter hybrid RNA with tandem MS2 sites; ssRNA

The target of assay [1] is PUM1 PUF domain R1-KAR (Homo sapiens, UniProt Q14671 828-1176, S863K;R864A;Q867R). The essentials: (§1)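 The interaction score is the logarithmic change in variant frequency from input to selection. It uses log2, with a pseudocount of 1 for absent variants, and frequencies came from PCR-amplified, Illumina-sequenced repeat regions. The libraries were Pumilio-1 PUF domains randomized at the three base-contacting residues per repeat, co-expressed with matching RNA elements in strain YBZ-1 (LexA–MS2 coat fusion, HIS3 reporter). Plating lasted four days on SC-Leu (input) or SC-Leu-His + 0.5 mM 3-AT (selection).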

The target in assay [2] is PUM1 PUF domain R1-KGQ (Homo sapiens, UniProt Q14671 828-1176, S863K;R864G). In short, it runs like this:
as §1

Assay [3] has as its target PUM1 PUF domain R3-ERS (Homo sapiens, UniProt Q14671 828-1176, C935E;Q939S). In short, it runs like this:
as §1

The target of assay [4] is PUM1 PUF domain R1-RMQ (Homo sapiens, UniProt Q14671 828-1176, S863R;R864M). In short, it runs like this:
as §1

Assay [5] addresses PUM1 PUF domain R5-NRR (Homo sapiens, UniProt Q14671 828-1176, C1007N;Q1011R). The essentials: as §1
The target in assay [6] is PUM1 PUF domain R5-KGW (Homo sapiens, UniProt Q14671 828-1176, C1007K;R1008G;Q1011W). In short, it runs like this: as §1
The target of assay [7] is PUM1 PUF domain R5-RYK (Homo sapiens, UniProt Q14671 828-1176, C1007R;R1008Y;Q1011K). The essentials: as §1
Assay [8] concerns the target PUM1 PUF domain R2-VFV (Homo sapiens, UniProt Q14671 828-1176, N899V;Y900F;Q903V). In short, it runs like this: as §1

Consider “GGCUAGAACUAGUGGAUCCCCCGGCGCCCGGCGGCUCGAGCCCGGGUAAGUGUAAAUUGUCUGCAUGCCGCCGGGCGCCAUGCCUGCAGGUCGACUCUAGAAAACAUG”, for which the results for the binding signal in assay [1] and in assay [2] were 6.7 log2 enrichment (interaction score) and 5.42 log2 enrichment (interaction score), respectively.

For the sequence “GGCUAGAACUAGUGGAUCCCCCGGCGCCCGGCGGCUCGAGCCCGGGUAAGUGUAAGUAGUCUGCAUGCCGCCGGGCGCCAUGCCUGCAGGUCGACUCUAGAAAACAUG”, the binding signal in assay [3] is 2.54 log2 enrichment (interaction score).

Consider “GGCUAGAACUAGUGGAUCCCCCGGCGCCCGGCGGCUCGAGCCCGGGUAAGUGUAAAUCGUCUGCAUGCCGCCGGGCGCCAUGCCUGCAGGUCGACUCUAGAAAACAUG”, for which the binding signal in assay [2] is 4.94 log2 enrichment (interaction score); in assay [4], 5.34 log2 enrichment (interaction score).

Regarding “GGCUAGAACUAGUGGAUCCCCCGGCGCCCGGCGGCUCGAGCCCGGGUAAGUGUCAAUAGUCUGCAUGCCGCCGGGCGCCAUGCCUGCAGGUCGACUCUAGAAAACAUG”, the binding signal is 6.16 log2 enrichment (interaction score) in assay [5], 3.14 log2 enrichment (interaction score) in assay [6] and 4.4 log2 enrichment (interaction score) in assay [7].

Turning to “GGCUAGAACUAGUGGAUCCCCCGGCGCCCGGCGGCUCGAGCCCGGGUAAGUGUAAAAAGUCUGCAUGCCGCCGGGCGCCAUGCCUGCAGGUCGACUCUAGAAAACAUG”, the binding signal in assay [8] was 5.17 log2 enrichment (interaction score).
